The supplement of paper PMC10338343
± gives the standard deviation.

Tested on: MILI (PIWIL2) piRISC loaded with L1MC piRNA (26 nt)
Assay: pre-steady-state target cleavage rate (min^-1); guide: L1MC piRNA 5'p-UAACUAAAUACUAUGCAAGCUGUAGG; higher = faster piRNA-guided slicing of the target
Conditions: auxiliary factor: 500 nM mouse GTSF1
Method in brief: (§1)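 Cleave-'n-Seq: 1 nM active affinity-purified piRISC with one synthetic guide and 0.1 nM transcribed, DNA-blocked target RNA library were mixed, with or without 500 nM GTSF1 partner protein, in HEPES–potassium acetate buffer at 33 °C for 0–8 or 0–960 min. Uncleaved targets were sequenced and normalised to depth and to weakly complementary targets, three trials were pooled, and k3 was capped at 0.0001 min^-1. The pre-steady-state cleavage rate was fitted […].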

Sequence | pre-steady-state target cleavage rate
UCCUCCUAGAGCUUGCAUUGUAUUUAGUUA | 0.213 ± 0.012
UCCUGGAUCAGCAUGCAUAGUAUUUAGAAA | 0.126 ± 0.018
UCCUGGAUCAGCUUGCAUAGUAUUCAGUUA | 0.179 ± 0.024
UCCUGGAUGAGCUUGCAUAGUAGUUUAGUUA | 0.115 ± 0.022
UCCUGGAUCAGCUUGCAAUGUAUUUAGUUA | 0.0475 ± 0.011
UCCUGCUAGUCCUUGCAUAGUAUUUAGUUA | 0.0977 ± 0.016
UCCUGCUACAUCUUGCAUAGUAUUUAGUUA | 0.239 ± 0.02
UCCUGGAUGUCCUAUGCAUAGUAUUUAGUUA | 0.0987 ± 0.02
UCCUGCUGCAGCUUGCAUAGUAUUUAGUUA | 0.331 ± 0.024
UCCUGGAUCACCAUGCAUAGUAUUUAGUUA | 0.14 ± 0.019
UCCUGCUACAGCUUGCAUAGUAUCUUAGUUA | 0.259 ± 0.027
UCCUGCUACAGCUUUGCAUAGUAUUUAGUUA | 0.263 ± 0.02
UCCUCCUUCAGCUUGCAUUGUAUUUAGUUA | 0.226 ± 0.019
UCCUGGAACAGUCUUGCAUAGUAUUUAGUUA | 0.26 ± 0.018
UCCUCCUACACGCUUGCAUAGUAUUUAGUUA | 0.207 ± 0.013
UCCUGGAAGAGCUAGCAUAGUAUUUAGUUA | 0.212 ± 0.016
UCCUCCUACAGCUGUGCAUAGUAUUUAGUUA | 0.321 ± 0.017

Same assay, conditions: auxiliary factor: none (no GTSF1)

Sequence | pre-steady-state target cleavage rate
UCCUGGUACAGCUUCGCAUAGUAUUUAGUUA | 0.0125 ± 0.0035
UCCUGGACCAGCUUGCAUAGUAUUUAGUUA | 0.00604 ± 0.0027
UCCUGCUACAGCUUCCAAAGUAUUUAGUUA | 0.00347 ± 0.0025
UCCUGGUACAGCUUGCAUAGUAUUAAGUUA | 0.00423 ± 0.0038
UCCUGCUACUGCUUGCAUUGUAUUUAGUUA | 0.0081 ± 0.0024
UCCUCCUACAGUCUUGCAUAGUAUUUAGUUA | 0.00736 ± 0.0023
UCCUGGAUGAGCUUGCAUACUAUUUAGUUA | 0.00321 ± 0.0018
UCCUCCUACAGCUAGCAUAGUAUUUAGUUA | 0.00812 ± 0.0022
UCCUGCUACAGCUUGCAUAGUAAUUUAGUUA | 0.00525 ± 0.0024
UCCUCCUACAGCAUGCAUAGUUUUUAGUUA | 0.00447 ± 0.002
UCCUGCUACAGCUUGCGUAGUAUUUAGUUA | 0.00688 ± 0.0029
UCCUGGAUGAUCUUGCAUAGUAUUUAGUUA | 0.00813 ± 0.003
UCCUGCUACAGCUUGCAUAGUAUUUAGUUG [g2:g25:cont:t1G] | 0.0083 ± 0.0024
UCCUCCUACAGCUCGCAUAGUAUUUAGUUA | 0.0109 ± 0.0027
UCCUGGAUGAUGCUUGCAUAGUAUUUAGUUA | 0.00923 ± 0.0034
UCCUGCUACAGGUUGCUUAGUAUUUAGUUA | 0.0118 ± 0.0038
UCCUGGAACAUCUUGCAUAGUAUUUAGUUA | 0.0108 ± 0.0028
UCCUCCAACAGCUUGCAUAGUAUAUAGUUA | 0.0056 ± 0.0022
UCCUGGUACUAGCUUGCAUAGUAUUUAGUUA | 0.00943 ± 0.003
UCCUGGAUGAGCUUGCAUAGUAUUUAGUUU [g2:g21:cont:t1U] | 0.0146 ± 0.0035

Sequence | pre-steady-state target cleavage rate
UCCUGGAACAGGUUGCUUAGUAUUUAGUUA | 0.0109 ± 0.0031
UCCUGGAAGAGCUUGCAUACUAUUUAGUUA | 0.00312 ± 0.0024
UCCUGGAUCAGCUUGCUUAGUAUUUAGUUA | 0.0092 ± 0.0031
UCCUCCUAGAGCUUGCAUUGUAUUUAGUUA | 0.00709 ± 0.0021
UCCUGGAUCAGCAUGCAUAGUAUUUAGAAA | 0.0038 ± 0.0026
UCCUGGAUCAGCUUGCAUAGUAUUCAGUUA | 0.00376 ± 0.0025
UCCUGGAUGAGCUUGCAUAGUAGUUUAGUUA | 0.0138 ± 0.0039
UCCUGGAUCAGCUUGCAAUGUAUUUAGUUA | 0.00413 ± 0.0025
UCCUGCUAGUCCUUGCAUAGUAUUUAGUUA | 0.00689 ± 0.0019
UCCUGCUACAUCUUGCAUAGUAUUUAGUUA | 0.0095 ± 0.0022
UCCUGGAUGUCCUAUGCAUAGUAUUUAGUUA | 0.00575 ± 0.0022
UCCUGCUGCAGCUUGCAUAGUAUUUAGUUA | 0.00762 ± 0.0024
UCCUGGAUCACCAUGCAUAGUAUUUAGUUA | 0.00489 ± 0.0025
UCCUGCUACAGCUUGCAUAGUAUCUUAGUUA | 0.00985 ± 0.0022
UCCUGCUACAGCUUUGCAUAGUAUUUAGUUA | 0.00559 ± 0.0027
UCCUCCUUCAGCUUGCAUUGUAUUUAGUUA | 0.00662 ± 0.002
UCCUGGAACAGUCUUGCAUAGUAUUUAGUUA | 0.00993 ± 0.0026
UCCUCCUACACGCUUGCAUAGUAUUUAGUUA | 0.00734 ± 0.0025
UCCUGGAAGAGCUAGCAUAGUAUUUAGUUA | 0.00677 ± 0.0024
UCCUCCUACAGCUGUGCAUAGUAUUUAGUUA | 0.00714 ± 0.0025

Tested on: EfPiwi piRISC loaded with L1MC piRNA (26 nt)
Assay: pre-steady-state target cleavage rate (min^-1); auxiliary factor: 500 nM Ephydatia muelleri Gtsf1; guide: L1MC piRNA 5'p-UAACUAAAUACUAUGCAAGCUGUAGG; MIWI and MILI are mouse PIWI proteins and EfPiwi is from a freshwater sponge; tags in brackets are library labels; higher = faster piRNA-guided slicing of the target
Conditions: not given
Method in brief: as §1

Sequence | pre-steady-state target cleavage rate
UCCUGGUACAGCUUCGCAUAGUAUUUAGUUA | 0.038 ± 0.0086
UCCUGGACCAGCUUGCAUAGUAUUUAGUUA | 0.159 ± 0.037
UCCUGCUACAGCUUCCAAAGUAUUUAGUUA | 0.00321 ± 0.0019
UCCUGGUACAGCUUGCAUAGUAUUAAGUUA | 0.00521 ± 0.0021
UCCUGCUACUGCUUGCAUUGUAUUUAGUUA | 0.00835 ± 0.0023
UCCUCCUACAGUCUUGCAUAGUAUUUAGUUA | 0.0171 ± 0.006
UCCUGGAUGAGCUUGCAUACUAUUUAGUUA | 0.00682 ± 0.0019
UCCUCCUACAGCUAGCAUAGUAUUUAGUUA | 0.0119 ± 0.0038
UCCUGCUACAGCUUGCAUAGUAAUUUAGUUA | 0.00515 ± 0.0024
UCCUCCUACAGCAUGCAUAGUUUUUAGUUA | 0.00379 ± 0.0028
UCCUGCUACAGCUUGCGUAGUAUUUAGUUA | 0.0375 ± 0.011
UCCUGGAUGAUCUUGCAUAGUAUUUAGUUA | 0.0779 ± 0.023
UCCUGCUACAGCUUGCAUAGUAUUUAGUUG [g2:g25:cont:t1G] | 0.00685 ± 0.0019
UCCUCCUACAGCUCGCAUAGUAUUUAGUUA | 0.0845 ± 0.019
UCCUGGAUGAUGCUUGCAUAGUAUUUAGUUA | 0.0738 ± 0.022
UCCUGCUACAGGUUGCUUAGUAUUUAGUUA | 0.0276 ± 0.0074
UCCUGGAACAUCUUGCAUAGUAUUUAGUUA | 0.0653 ± 0.016
UCCUCCAACAGCUUGCAUAGUAUAUAGUUA | 0.00628 ± 0.0027
UCCUGGUACUAGCUUGCAUAGUAUUUAGUUA | 0.00885 ± 0.0038
UCCUGGAUGAGCUUGCAUAGUAUUUAGUUU [g2:g21:cont:t1U] | 0.0356 ± 0.0098

Sequence | pre-steady-state target cleavage rate
UCCUGGAACAGGUUGCUUAGUAUUUAGUUA | 0.00924 ± 0.0022
UCCUGGAAGAGCUUGCAUACUAUUUAGUUA | 0.00438 ± 0.0026
UCCUGGAUCAGCUUGCUUAGUAUUUAGUUA | 0.0228 ± 0.0071
UCCUCCUAGAGCUUGCAUUGUAUUUAGUUA | 0.018 ± 0.0048
UCCUGGAUCAGCAUGCAUAGUAUUUAGAAA | 0.00356 ± 0.0021
UCCUGGAUCAGCUUGCAUAGUAUUCAGUUA | 0.00509 ± 0.0019
UCCUGGAUGAGCUUGCAUAGUAGUUUAGUUA | 0.00964 ± 0.0035
UCCUGGAUCAGCUUGCAAUGUAUUUAGUUA | 0.00462 ± 0.0039
UCCUGCUAGUCCUUGCAUAGUAUUUAGUUA | 0.00428 ± 0.0023
UCCUGCUACAUCUUGCAUAGUAUUUAGUUA | 0.0423 ± 0.014
UCCUGGAUGUCCUAUGCAUAGUAUUUAGUUA | 0.00508 ± 0.0022
UCCUGCUGCAGCUUGCAUAGUAUUUAGUUA | 0.0729 ± 0.016
UCCUGGAUCACCAUGCAUAGUAUUUAGUUA | 0.013 ± 0.0061
UCCUGCUACAGCUUGCAUAGUAUCUUAGUUA | 0.00633 ± 0.0017
UCCUGCUACAGCUUUGCAUAGUAUUUAGUUA | 0.0161 ± 0.0053
UCCUCCUUCAGCUUGCAUUGUAUUUAGUUA | 0.0307 ± 0.0077
UCCUGGAACAGUCUUGCAUAGUAUUUAGUUA | 0.00822 ± 0.0027
UCCUCCUACACGCUUGCAUAGUAUUUAGUUA | 0.00856 ± 0.003
UCCUGGAAGAGCUAGCAUAGUAUUUAGUUA | 0.00727 ± 0.0022
UCCUCCUACAGCUGUGCAUAGUAUUUAGUUA | 0.0425 ± 0.015
